{"source": "PubChem BioAssay (NCI)", "note": "This is part of a sample that, as a whole, favours compounds with a hit. Of some 83,000 tested, about 20% had one in any assay.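 Compound tested at a single concentration for 48 hours in 96-well plates; a percent growth value below 10 was scored as active.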 The source made the active and inactive calls."}
{"test_system": "MDA-MB-468 breast", "test": "NCI-60 one-dose screen, 48 h (100 = growth as untreated, 0 = no growth, -100 = all killed)", "settings": "10 µM unless noted"}
{"smiles": "COc1ccc(C2C=C(c3ccc(OC)c(OC)c3)N=C3SC=C(C)N32)c(Br)c1", "note": "(stereo not given)", "growth": "95.9% (inactive)"}
{"smiles": "COc1ccc(/C=N/NC(=O)CN2CCN(c3cc4c(cc3F)c(=O)c(C(=O)O)cn4C3CC3)CC2)cc1O", "growth": "101% (inactive)"}
{"smiles": "CS(=O)(=O)c1ccc(-c2cc3c(oc2=O)-c2ccccc2OC3O)cc1", "note": "(stereo not given)", "growth": "91.6% (inactive)"}
{"smiles": "O=C(/C=C/c1cccc2ccccc12)Nc1ncc(Cc2ccccc2)s1", "growth": "-14.4% (active)"}
{"smiles": "Cc1ccc(-c2c3c(N)c4c(nc3nc3c2c(C)nn3-c2ccccc2)CCC4)cc1", "growth": "53% (inactive)"}
{"smiles": "CC(=O)C[n+]1ccccc1Sc1ccc(Cl)cc1", "growth": "97.3% (inactive)"}
{"smiles": "COc1cc(-c2cc3ncccc3c3nc(OCCN(C)C)c4cccnc4c23)cc(OC)c1OC", "growth": "-6.09% (active)"}
{"smiles": "Cc1c(C(=O)/C=C/c2csc3ccccc23)[n+](=O)c2ccccc2n1[O-]", "growth": "-16.5% (active)"}
{"smiles": "O=C1NCCC12CCN(c1c(Cl)cncc1-c1ccc(O)cc1)CC2", "growth": "84.3% (inactive)"}
{"smiles": "Cc1ccc(C(C)C)cc1C(=O)C[n+]1ccccc1", "growth": "107% (inactive)"}
{"smiles": "Cc1nc(N2CCOCC2)sc1S(N)(=O)=O", "growth": "97% (inactive)"}
{"smiles": "Cc1cccc(NC(=O)[C@@H]2c3ccccc3C(=O)N(c3ccc(Cl)cc3)[C@H]2c2ccc(Cl)cc2)n1", "growth": "17.7% (inactive)"}
{"smiles": "CC(C)=CCC[C@](C)(O)[C@H]1CC[C@]2(C)[C@@H]1CC[C@@H]1[C@@]3(C)CC/C(=N/O)C(C)(C)[C@@H]3CC[C@]12C", "growth": "-26.3% [100 µM] (active)"}
{"smiles": "CCCCCCCCCCCCCCCCCCOc1ccccc1N", "growth": "101% (inactive)"}
{"smiles": "CO[C@H]1NC(=O)N(S(=O)(=O)c2ccc(Cl)cc2)[C@@H]1OC", "growth": "110% (inactive)"}
{"smiles": "Clc1ccc(Nc2nc(Nc3ccccc3)nc(Nc3ccc(-c4cc(-c5ccc(Cl)cc5)on4)cc3)n2)cc1", "growth": "93.4% (inactive)"}
{"smiles": "CC(C)C1=C(O)C2=C(C(=O)C1=O)[C@@]1(C)CCCC(C)(C)[C@@H]1CC2", "growth": "73.1% (inactive)"}
{"smiles": "CC(=O)[C@@]12O[C@](C)(c3ccccc3)O[C@@H]1CC1C3CCC4=CC(=O)CC[C@]4(C)C3CC[C@@]12C", "note": "(stereo not given in full)", "growth": "32.8% (inactive)"}
{"smiles": "O=C(O)c1cn(C2CC2)c2cc(N3CCN(S(=O)(=O)c4ccc(Cl)c(Cl)c4)CC3)c(F)cc2c1=O", "growth": "-10.6% (active)"}
{"smiles": "COc1cccc(/C=C/C(=O)c2cc3c(N)c(C(=O)Nc4ccccc4C)sc3nc2C)c1", "growth": "16.7% (inactive)"}
{"smiles": "Cc1cccc2c3c(sc12)C(c1ccc(Cl)cc1)C(C#N)=C(/N=C/c1ccc(Cl)cc1)O3", "note": "(stereo not given)", "growth": "10.9% (inactive)"}
{"smiles": "CC12CCC(O)CC1=CCC1C2CCC2(C)C3=NN=CC3CC12", "note": "(stereo not given)", "growth": "92.1% (inactive)"}
{"smiles": "COC1=CC2C=C(C3N(c4ccccc4)NC(=O)[C@@H]4CCCN34)C(=O)NC2C=C1", "note": "(stereo not given in full)", "growth": "114% (inactive)"}
{"smiles": "O=C(Oc1cccnc1)c1ccsc1Nc1ccnc(C(F)(F)F)c1", "growth": "17% (inactive)"}
{"smiles": "CCCCCC1CCCCN1C(=O)OCC", "note": "(stereo not given)", "growth": "150% (inactive)"}
{"smiles": "C[C@@H](Oc1cc(-n2cnc3ccc(CN4CCN(C)CC4)cc32)sc1C(N)=O)c1ccccc1C(F)(F)F", "growth": "6.59% (active)"}
{"smiles": "Cc1c2c(cc3c1[nH]c1ccccc13)C=NCC2", "growth": "80.2% (inactive)"}
{"smiles": "NC(=O)c1c(NC(=O)c2ccc(Cl)cc2)sc2c1CCC(=O)C2", "growth": "88.5% (inactive)"}
{"smiles": "Fc1ccc(Nc2ccc3cc(OCCCN4CCOCC4)ccc3n2)cc1F", "growth": "52.8% (inactive)"}
{"smiles": "Cc1ccc(-n2c(=S)[nH]c3sc4c(c3c2=O)CCC(=O)C4)cc1", "growth": "51.1% (inactive)"}
{"smiles": "Cc1ccc2c(c1)C(C)Cc1c(ncnc1-n1cnc3cc(C)ccc31)N2C", "note": "(stereo not given)", "growth": "9.76% (active)"}
{"smiles": "O=C(OCCBr)c1ccc(Cl)c([N+](=O)[O-])c1", "growth": "-79.8% (active)"}
{"smiles": "O=C1c2ccccc2C(=O)c2c(NCCN=Cc3ccccc3O)cccc21", "growth": "43.8% (inactive)"}
{"smiles": "Cc1nc2cc(-c3nn(C(C)C)c4ncnc(N)c34)ccc2o1", "growth": "-37.7% (active)"}
{"smiles": "COc1nc(OC)nc(-c2cc(-c3cc(OC)c(OC)c(OC)c3)no2)n1", "growth": "104% (inactive)"}
{"smiles": "COc1cc(-c2nc(SC(C)C)nc(Nc3ccccc3C)c2C#N)cc(OC)c1OC", "growth": "111% (inactive)"}
{"smiles": "C=C1C(=O)C2CCC1C2", "note": "(stereo not given)", "growth": "110% (inactive)"}
{"smiles": "CC/C=C\\C/C=C\\C[C@H]1C/C=C2/C(=O)C=C[C@H]2C/C=C\\CCC(=O)O1", "growth": "-7.14% (active)"}
{"smiles": "COc1cc(C(=O)CCCl)ccc1O", "growth": "94.7% (inactive)"}
{"smiles": "CCCCC[C@H](O)C/C=C1/C(=O)C=C[C@@H]1C/C=C\\CCCC(=O)OC", "growth": "64.6% (inactive)"}
